Measurements: publication PMC7862700, “An all-to-all approach to the identification of sequence-specific readers for epigenetic DNA modifications on cytosine”

Legend:
Assay in all cases: DAPPL (digital affinity profiling via proximity ligation, sequencing); 10 mM Tris-HCl pH 7.5, 50 mM NaCl, 1 mM DTT, 4% glycerol, room temperature, 30 min; GST-TFs on glutathione beads, 16-mer random dsDNA library, 0.1% formaldehyde crosslink after washing; high values mean tight binding
FEV = biological target: T1, FEV (Homo sapiens, UniProt Q99581 1-238); conditions: protein: recombinant; tags: N-terminal GST; dsDNA, one strand shown
T1 sequence: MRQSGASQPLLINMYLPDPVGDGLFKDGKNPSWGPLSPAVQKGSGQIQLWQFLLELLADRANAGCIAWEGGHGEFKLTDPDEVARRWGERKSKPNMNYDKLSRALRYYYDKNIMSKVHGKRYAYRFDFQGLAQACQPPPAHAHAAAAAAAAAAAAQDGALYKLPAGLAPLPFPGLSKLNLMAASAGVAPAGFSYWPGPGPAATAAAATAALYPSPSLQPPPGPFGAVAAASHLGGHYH
Summary of the method: (§1)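 Binding signal is given per hexamer as its read frequency for a factor divided by its frequency in the tag-only sample. GST-fused human transcription factors were expressed in yeast, captured on glutathione beads, barcoded with DNA and pooled with that sample, then incubated with 200 nmole of a 16-mer random double-stranded DNA library in Tris/NaCl/DTT/glycerol buffer for 30 min at room temperature. The pools were then washed, crosslinked, proximity-ligated, amplified by PCR and sequenced on an Illumina NextSeq500.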

ETV5 = ETV5 (Homo sapiens, UniProt P41161 1-510); conditions: protein: recombinant; tags: N-terminal GST; dsDNA, one strand shown
Summary of the method: as §1

HSF1 = HSF1 (Homo sapiens, UniProt Q00613 1-529); conditions: protein: recombinant; tags: N-terminal GST; chain copies: 3; dsDNA, one strand shown
Summary of the method: as §1

SPIC = biological target: T2, SPIC (Homo sapiens, UniProt Q8N5J4 1-248); conditions: protein: recombinant; tags: N-terminal GST; dsDNA, one strand shown
T2 sequence: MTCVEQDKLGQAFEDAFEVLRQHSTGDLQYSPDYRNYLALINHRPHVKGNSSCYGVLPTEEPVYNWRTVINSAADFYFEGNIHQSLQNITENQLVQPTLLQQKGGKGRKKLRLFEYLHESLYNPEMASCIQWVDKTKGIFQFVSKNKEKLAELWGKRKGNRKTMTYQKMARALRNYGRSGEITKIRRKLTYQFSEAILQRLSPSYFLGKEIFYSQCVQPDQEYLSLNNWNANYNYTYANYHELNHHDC
Summary of the method: as §1

ELF4 = ELF4 (Homo sapiens, UniProt Q99607 1-663); conditions: protein: recombinant; tags: N-terminal GST; dsDNA, one strand shown
Summary of the method: as §1

ELK4 = biological target: T3, ELK4 (Homo sapiens, UniProt P28324-2 1-405); conditions: protein: recombinant; tags: N-terminal GST; dsDNA, one strand shown
T3 sequence: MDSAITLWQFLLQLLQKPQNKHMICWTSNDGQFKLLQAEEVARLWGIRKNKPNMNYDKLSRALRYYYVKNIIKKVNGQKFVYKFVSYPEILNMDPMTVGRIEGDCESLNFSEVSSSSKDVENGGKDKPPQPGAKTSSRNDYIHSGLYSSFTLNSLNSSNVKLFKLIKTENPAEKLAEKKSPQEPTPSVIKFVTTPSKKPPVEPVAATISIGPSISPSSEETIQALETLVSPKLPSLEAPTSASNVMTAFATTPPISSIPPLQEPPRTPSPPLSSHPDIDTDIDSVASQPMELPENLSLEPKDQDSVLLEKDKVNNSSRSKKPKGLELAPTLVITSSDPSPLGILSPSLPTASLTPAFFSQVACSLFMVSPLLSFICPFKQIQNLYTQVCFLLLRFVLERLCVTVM
Summary of the method: as §1

ETV2 = biological target: T4, ETV2 (Homo sapiens, UniProt O00321 1-342); conditions: protein: recombinant; tags: N-terminal GST; dsDNA, one strand shown
T4 sequence: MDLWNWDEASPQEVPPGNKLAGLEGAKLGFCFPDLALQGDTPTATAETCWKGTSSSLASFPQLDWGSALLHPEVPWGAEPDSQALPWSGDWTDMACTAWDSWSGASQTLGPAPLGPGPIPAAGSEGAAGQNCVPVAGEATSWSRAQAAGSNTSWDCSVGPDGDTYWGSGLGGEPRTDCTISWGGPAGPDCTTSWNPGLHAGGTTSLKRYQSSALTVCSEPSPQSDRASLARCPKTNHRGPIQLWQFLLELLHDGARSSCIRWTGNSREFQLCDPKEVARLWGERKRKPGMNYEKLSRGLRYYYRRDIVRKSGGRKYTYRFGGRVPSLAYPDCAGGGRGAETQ
Summary of the method: as §1

ELF3 = biological target: T5, ELF3 (Homo sapiens, UniProt P78545 1-371); conditions: protein: recombinant; tags: N-terminal GST; dsDNA, one strand shown
T5 sequence: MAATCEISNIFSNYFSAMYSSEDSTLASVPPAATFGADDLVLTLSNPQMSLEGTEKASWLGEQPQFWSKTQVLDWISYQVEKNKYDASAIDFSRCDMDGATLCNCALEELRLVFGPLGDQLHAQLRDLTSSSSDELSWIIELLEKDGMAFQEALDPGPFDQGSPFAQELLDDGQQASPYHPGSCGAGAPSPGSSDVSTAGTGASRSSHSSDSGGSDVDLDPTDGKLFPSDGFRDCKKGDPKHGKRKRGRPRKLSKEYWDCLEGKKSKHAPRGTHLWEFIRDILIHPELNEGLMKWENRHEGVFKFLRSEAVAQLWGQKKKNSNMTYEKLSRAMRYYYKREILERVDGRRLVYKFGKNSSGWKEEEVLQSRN
Summary of the method: as §1

CRX = CRX (Homo sapiens, UniProt O43186 1-299); conditions: protein: recombinant; tags: N-terminal GST; dsDNA, one strand shown
Summary of the method: as §1

ETV1 = ETV1 (Homo sapiens, UniProt P50549 1-477); conditions: protein: recombinant; tags: N-terminal GST; dsDNA, one strand shown
Summary of the method: as §1

ERF = biological target: T6, ERF (Homo sapiens, UniProt P50548 1-548); conditions: protein: recombinant; tags: N-terminal GST; dsDNA, one strand shown
T6 sequence: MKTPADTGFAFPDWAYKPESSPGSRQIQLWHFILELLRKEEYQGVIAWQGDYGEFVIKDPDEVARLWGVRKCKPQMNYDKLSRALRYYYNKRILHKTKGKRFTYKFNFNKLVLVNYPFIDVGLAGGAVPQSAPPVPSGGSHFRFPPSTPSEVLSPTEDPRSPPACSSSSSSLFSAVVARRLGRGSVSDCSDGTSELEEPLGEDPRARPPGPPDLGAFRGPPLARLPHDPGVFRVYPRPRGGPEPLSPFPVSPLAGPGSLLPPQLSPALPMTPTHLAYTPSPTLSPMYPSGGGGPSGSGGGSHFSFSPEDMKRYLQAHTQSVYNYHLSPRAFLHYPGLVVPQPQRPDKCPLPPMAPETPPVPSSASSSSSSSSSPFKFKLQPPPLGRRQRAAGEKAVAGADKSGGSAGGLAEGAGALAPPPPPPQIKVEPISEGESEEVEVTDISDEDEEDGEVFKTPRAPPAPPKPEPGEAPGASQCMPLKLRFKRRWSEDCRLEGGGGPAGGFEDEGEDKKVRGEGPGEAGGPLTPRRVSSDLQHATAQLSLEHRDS
Summary of the method: as §1

ETV3L = biological target: T7, ETV3L (Homo sapiens, UniProt Q6ZN32 1-361); conditions: protein: recombinant; tags: N-terminal GST; dsDNA, one strand shown
T7 sequence: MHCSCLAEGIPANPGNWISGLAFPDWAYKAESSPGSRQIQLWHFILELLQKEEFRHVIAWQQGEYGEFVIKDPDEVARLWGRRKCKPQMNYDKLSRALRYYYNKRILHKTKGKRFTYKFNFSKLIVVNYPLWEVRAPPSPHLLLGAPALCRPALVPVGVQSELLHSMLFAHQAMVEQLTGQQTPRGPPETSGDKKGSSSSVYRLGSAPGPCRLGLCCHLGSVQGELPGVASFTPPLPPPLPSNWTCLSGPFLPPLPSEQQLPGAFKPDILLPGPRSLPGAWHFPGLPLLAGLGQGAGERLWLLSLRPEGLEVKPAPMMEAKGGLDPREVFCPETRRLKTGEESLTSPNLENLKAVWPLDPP
Summary of the method: as §1

ETS2 = biological target: T8, ETS2 (Homo sapiens, UniProt P15036 1-469); conditions: protein: recombinant; tags: N-terminal GST; dsDNA, one strand shown
T8 sequence: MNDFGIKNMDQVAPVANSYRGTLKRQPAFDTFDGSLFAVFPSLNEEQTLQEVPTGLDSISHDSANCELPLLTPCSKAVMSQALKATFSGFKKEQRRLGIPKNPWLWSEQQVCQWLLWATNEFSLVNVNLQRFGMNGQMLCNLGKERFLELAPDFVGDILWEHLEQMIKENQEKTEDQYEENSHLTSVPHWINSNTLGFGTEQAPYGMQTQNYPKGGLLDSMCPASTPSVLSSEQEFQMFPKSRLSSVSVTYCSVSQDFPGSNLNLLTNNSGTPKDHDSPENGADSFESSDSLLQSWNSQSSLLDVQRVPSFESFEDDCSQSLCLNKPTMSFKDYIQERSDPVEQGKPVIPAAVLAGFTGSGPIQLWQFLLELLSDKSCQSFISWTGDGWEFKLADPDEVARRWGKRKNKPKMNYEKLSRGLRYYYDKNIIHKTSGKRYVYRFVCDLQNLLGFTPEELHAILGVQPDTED
Summary of the method: as §1

SPDEF = biological target: T9, SPDEF (Homo sapiens, UniProt O95238 1-335); conditions: protein: recombinant; tags: N-terminal GST; dsDNA, one strand shown
T9 sequence: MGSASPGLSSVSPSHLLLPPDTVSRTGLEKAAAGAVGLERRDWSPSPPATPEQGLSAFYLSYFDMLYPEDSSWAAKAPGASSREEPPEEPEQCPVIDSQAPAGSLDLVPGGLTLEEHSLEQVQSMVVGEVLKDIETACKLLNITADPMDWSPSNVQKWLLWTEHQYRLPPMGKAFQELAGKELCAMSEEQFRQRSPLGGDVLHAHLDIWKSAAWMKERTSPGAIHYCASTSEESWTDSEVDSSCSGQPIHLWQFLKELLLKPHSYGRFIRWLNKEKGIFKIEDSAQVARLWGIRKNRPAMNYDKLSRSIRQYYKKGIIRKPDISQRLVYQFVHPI
Summary of the method: as §1

ETV7 = biological target: T10, ETV7 (Homo sapiens, UniProt Q9Y603 1-341); conditions: protein: recombinant; tags: N-terminal GST; dsDNA, one strand shown
T10 sequence: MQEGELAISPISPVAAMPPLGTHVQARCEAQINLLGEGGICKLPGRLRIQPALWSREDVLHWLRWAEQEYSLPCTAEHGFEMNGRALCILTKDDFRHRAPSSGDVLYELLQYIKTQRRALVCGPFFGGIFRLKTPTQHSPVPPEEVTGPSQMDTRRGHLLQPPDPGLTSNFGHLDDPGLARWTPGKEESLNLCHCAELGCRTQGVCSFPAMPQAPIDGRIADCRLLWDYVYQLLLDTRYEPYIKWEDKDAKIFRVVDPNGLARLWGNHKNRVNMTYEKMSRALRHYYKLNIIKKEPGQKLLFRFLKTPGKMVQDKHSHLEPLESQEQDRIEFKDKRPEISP
Summary of the method: as §1

ELF5 = biological target: T11, ELF5 (Homo sapiens, UniProt Q9UKW6-2 1-255); conditions: protein: recombinant; tags: N-terminal GST; dsDNA, one strand shown
T11 sequence: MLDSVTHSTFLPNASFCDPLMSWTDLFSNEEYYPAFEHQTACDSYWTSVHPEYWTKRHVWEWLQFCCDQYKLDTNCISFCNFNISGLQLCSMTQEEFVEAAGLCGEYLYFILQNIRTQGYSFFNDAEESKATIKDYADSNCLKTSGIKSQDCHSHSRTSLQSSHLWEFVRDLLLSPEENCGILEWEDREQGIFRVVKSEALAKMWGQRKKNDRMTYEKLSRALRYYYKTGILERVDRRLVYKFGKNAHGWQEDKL
Summary of the method: as §1

ETV3 = biological target: T12, ETV3 (Homo sapiens, UniProt P41162-2 1-143); conditions: protein: recombinant; tags: N-terminal GST; dsDNA, one strand shown
T12 sequence: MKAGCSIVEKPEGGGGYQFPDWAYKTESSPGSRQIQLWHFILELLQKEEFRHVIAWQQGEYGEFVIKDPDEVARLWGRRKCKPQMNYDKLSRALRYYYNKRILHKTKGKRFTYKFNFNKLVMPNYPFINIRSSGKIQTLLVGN
Summary of the method: as §1

ETV6 = ETV6 (Homo sapiens, UniProt P41212 1-452); conditions: protein: recombinant; tags: N-terminal GST; dsDNA, one strand shown
Summary of the method: as §1

Sequence of CRX (O43186 whole entry): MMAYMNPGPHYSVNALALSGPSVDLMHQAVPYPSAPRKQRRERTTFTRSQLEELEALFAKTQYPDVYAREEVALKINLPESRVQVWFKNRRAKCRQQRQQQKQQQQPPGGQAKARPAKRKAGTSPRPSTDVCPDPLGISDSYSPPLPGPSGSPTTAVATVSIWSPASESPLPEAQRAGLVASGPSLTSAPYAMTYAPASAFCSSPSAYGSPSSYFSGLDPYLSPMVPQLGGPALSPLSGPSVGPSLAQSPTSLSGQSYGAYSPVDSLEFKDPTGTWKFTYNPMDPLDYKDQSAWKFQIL
Sequence of HSF1 (Q00613 whole entry): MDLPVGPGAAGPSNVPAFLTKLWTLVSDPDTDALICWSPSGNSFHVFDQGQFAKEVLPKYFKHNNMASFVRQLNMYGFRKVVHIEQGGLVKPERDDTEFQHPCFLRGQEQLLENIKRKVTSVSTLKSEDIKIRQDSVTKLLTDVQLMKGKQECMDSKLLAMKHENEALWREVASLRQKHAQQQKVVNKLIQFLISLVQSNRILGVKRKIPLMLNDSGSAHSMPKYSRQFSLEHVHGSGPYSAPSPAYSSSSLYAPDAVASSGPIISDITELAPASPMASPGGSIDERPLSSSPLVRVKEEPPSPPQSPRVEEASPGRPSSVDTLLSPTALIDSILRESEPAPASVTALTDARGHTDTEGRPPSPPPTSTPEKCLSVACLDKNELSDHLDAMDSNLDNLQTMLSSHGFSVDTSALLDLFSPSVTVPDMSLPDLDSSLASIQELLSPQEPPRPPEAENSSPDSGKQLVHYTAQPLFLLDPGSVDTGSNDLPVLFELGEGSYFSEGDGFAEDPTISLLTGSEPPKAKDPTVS
Sequence of ETV6 (P41212 whole entry): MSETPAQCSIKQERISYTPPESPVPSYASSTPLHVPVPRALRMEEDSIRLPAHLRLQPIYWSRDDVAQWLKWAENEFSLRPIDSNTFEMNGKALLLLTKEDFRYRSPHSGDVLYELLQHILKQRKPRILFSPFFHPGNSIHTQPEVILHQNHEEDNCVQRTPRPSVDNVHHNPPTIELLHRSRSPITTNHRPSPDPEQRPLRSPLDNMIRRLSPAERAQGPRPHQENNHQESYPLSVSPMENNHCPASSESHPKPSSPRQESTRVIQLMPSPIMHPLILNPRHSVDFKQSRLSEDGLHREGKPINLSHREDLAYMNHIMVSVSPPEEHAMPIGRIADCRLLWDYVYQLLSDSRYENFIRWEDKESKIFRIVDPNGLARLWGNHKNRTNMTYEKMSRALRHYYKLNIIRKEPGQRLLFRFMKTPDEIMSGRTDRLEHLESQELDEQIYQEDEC
Sequence of ETV1 (P50549 whole entry): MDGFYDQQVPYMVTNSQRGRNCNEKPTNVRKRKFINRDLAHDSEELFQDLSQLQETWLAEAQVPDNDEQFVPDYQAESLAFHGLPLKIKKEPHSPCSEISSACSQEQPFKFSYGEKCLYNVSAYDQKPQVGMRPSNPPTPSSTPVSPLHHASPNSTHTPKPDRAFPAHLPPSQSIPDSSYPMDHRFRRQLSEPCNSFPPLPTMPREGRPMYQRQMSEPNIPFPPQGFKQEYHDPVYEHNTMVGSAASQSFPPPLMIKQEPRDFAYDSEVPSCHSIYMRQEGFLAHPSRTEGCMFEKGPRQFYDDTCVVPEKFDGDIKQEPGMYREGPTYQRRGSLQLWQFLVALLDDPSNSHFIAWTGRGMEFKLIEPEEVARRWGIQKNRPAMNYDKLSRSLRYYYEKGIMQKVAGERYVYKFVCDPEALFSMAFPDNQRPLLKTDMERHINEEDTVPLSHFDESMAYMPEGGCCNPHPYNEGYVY
Sequence of ETV5 (P41161 whole entry): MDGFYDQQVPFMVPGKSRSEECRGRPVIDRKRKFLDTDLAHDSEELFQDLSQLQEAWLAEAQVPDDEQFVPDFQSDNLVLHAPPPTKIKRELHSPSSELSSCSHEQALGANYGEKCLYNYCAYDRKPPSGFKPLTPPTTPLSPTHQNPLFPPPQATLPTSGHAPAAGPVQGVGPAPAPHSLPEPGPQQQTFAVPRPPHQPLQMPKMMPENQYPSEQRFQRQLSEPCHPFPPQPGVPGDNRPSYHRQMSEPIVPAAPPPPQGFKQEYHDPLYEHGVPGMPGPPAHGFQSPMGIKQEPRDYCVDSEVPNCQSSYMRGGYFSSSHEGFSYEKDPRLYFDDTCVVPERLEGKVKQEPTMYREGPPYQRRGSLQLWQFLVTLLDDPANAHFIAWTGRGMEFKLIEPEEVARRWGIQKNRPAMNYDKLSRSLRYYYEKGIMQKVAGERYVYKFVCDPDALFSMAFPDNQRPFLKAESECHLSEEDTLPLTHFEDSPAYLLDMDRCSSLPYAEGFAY
Sequence of ELF4 (Q99607 whole entry): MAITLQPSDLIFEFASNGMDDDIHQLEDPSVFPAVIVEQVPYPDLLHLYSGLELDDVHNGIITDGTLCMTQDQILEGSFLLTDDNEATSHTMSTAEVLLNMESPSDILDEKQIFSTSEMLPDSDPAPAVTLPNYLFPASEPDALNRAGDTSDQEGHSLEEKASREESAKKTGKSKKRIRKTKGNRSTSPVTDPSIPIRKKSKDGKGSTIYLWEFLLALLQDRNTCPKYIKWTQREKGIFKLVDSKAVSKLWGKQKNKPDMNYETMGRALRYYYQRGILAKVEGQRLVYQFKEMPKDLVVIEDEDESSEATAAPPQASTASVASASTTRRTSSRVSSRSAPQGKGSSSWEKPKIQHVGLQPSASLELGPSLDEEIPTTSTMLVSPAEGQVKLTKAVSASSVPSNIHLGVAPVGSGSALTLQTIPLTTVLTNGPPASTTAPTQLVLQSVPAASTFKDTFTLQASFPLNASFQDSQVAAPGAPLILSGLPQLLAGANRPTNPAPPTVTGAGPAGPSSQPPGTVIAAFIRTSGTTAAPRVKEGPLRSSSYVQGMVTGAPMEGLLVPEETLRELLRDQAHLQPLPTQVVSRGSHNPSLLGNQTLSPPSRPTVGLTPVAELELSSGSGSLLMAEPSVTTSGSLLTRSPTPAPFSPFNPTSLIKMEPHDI

For TCCATA, the binding signal (FEV) was 1.21 fold enrichment (6-mer frequency, TF over GST control), the binding signal (ETV5) was 1.3 fold enrichment (6-mer frequency, TF over GST control) and the binding signal (HSF1) was 1.44 fold enrichment (6-mer frequency, TF over GST control). For the same sequence, the binding signal (SPIC) was 1.3 fold enrichment (6-mer frequency, TF over GST control), the binding signal (ELF4) was 1.2 fold enrichment (6-mer frequency, TF over GST control) and the binding signal (ELK4) was 1.25 fold enrichment (6-mer frequency, TF over GST control). The binding signal (ETV2) was 1.19 fold enrichment (6-mer frequency, TF over GST control), the binding signal (ELF3) was 1.11 fold enrichment (6-mer frequency, TF over GST control) and the binding signal (CRX) was 1.48 fold enrichment (6-mer frequency, TF over GST control). For the same sequence, the binding signal (ETV1) was 1.32 fold enrichment (6-mer frequency, TF over GST control), the binding signal (ERF) was 1.37 fold enrichment (6-mer frequency, TF over GST control) and the binding signal (ETV3L) was 1.27 fold enrichment (6-mer frequency, TF over GST control). For the same sequence, the binding signal (ETS2) was 1.25 fold enrichment (6-mer frequency, TF over GST control), the binding signal (SPDEF) was 1.27 fold enrichment (6-mer frequency, TF over GST control) and the binding signal (ETV7) was 1.14 fold enrichment (6-mer frequency, TF over GST control). For the same sequence, the binding signal (ELF5) was 1.22 fold enrichment (6-mer frequency, TF over GST control), the binding signal (ETV3) was 1.22 fold enrichment (6-mer frequency, TF over GST control) and the binding signal (ETV6) was 1.27 fold enrichment (6-mer frequency, TF over GST control).
